{"source": "PubChem BioAssay AID1508600", "about": "(Functional Genomics Laboratory (NCATS/FGL), 2020)", "note": "Hit rate of the full screen: of about 53,000 sequences, about 3,700 (7%) were called active.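 How the source made its calls: active means gene knockdowns whose robust z-score for IL-1 alpha signal is at least 2 or at most -2, so actives lie on both sides; inactive means the rest.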 Many of the other results were omitted from the sample, so actives are more common in it than they were."}
{"test": "Components of the Cytosolic LPS Sensing Pathway: Gene Identification via Genome-wide siRNA Screen;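 further: robust z of the log signal after scaling to non-targeting control siRNA wells of the plate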", "settings": "RAW264.7 macrophages, IL-1a HTRF, actives lie on both sides, screened at 100 nM (by protocol), cells primed 5 h with Pam3CSK4 first", "procedure,_shortened": "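Cells (RAW264.7, 1×10^4 per well) were transfected with siRNA at 100 nM and cultured 48h at 37 degrees C. Pam3CSK4 was added for 5 hours; LipidA transfection followed for 24 hour. IL-1a was then measured by HTRF.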"}
{"sequence": "GCAUGACAGGAAACUCUCUTT against Olfr1308", "z-score": "-0.825 (inactive)"}
{"sequence": "CCAAUGAGUUAAUCACCUUTT against Olfr1135", "z-score": "0.587 (inactive)"}
{"sequence": "GGUCCUCCCAUAAUCUAGUTT against Lrrc75a", "z-score": "1.18 (inactive)"}
{"sequence": "GGAUGCAGAUGCUGUGGACTT against S100a1", "z-score": "-0.918 (inactive)"}
{"sequence": "GGGUUCAACACAGCCAAUGTT against Fam151a", "z-score": "0.987 (inactive)"}
{"sequence": "CCGGAAGCUAUUGACCAUUTT against Tmem11", "z-score": "3.21 (active)"}
{"sequence": "GGGCAUGUUUAACGACAUUTT against Csf2ra", "z-score": "1.49 (inactive)"}
{"sequence": "GGCCUACCUUACCCUAAGATT against Adam32", "z-score": "0.513 (inactive)"}
{"sequence": "GGUUGAAUAUACUUAGCACTT against Gm5082", "z-score": "0.947 (inactive)"}
{"sequence": "GGAUAAAGCCACAUUUGGUTT against Apoh", "z-score": "-0.483 (inactive)"}
{"sequence": "CCUUGUUUGAAUAACGAACTT against 5830427D03Rik", "z-score": "-1.73 (inactive)"}
{"sequence": "GGAAGAACGACAAGAACAUTT against Tgfbr2", "z-score": "1.02 (inactive)"}
{"sequence": "GGAGUGCUUUUAAAUCCCUTT against Rreb1", "z-score": "-1.43 (inactive)"}
{"sequence": "GGAUACAAAUCCAGAUUCUTT against Pex26", "z-score": "-0.982 (inactive)"}
{"sequence": "GGCAACUGACUAUUUAUUATT against Kcnk13", "z-score": "0.558 (inactive)"}
{"sequence": "GGACAUGGAACUGGAUGAATT against Ciita", "z-score": "-2.49 (active)"}
{"sequence": "GCUAACUGCCUUGGGAAGATT against Lyl1", "z-score": "2.57 (active)"}
{"sequence": "GGAAAUGCUACUGCUUGGATT against 1700030K09Rik", "z-score": "1.2 (inactive)"}
{"sequence": "GGUUGUCAUAAUCUUGUUATT against Irgq", "z-score": "-0.59 (inactive)"}
{"sequence": "GCUCUUCCGAUUAAUGCAGTT against Gabra6", "z-score": "2.87 (active)"}
{"sequence": "CCUGAUUCCAAAUGUGUUUTT against Sgcb", "z-score": "0.158 (inactive)"}
{"sequence": "GCUGUUGUUUGCUAGCAAATT against Lipa", "z-score": "0.973 (inactive)"}
{"sequence": "GGCCUUUUCUCAUCUCUGGTT against Igfals", "z-score": "-1.57 (inactive)"}
{"sequence": "GCUCAAAUUGAGUCCUUAUTT against Ccdc122", "z-score": "-0.548 (inactive)"}
{"sequence": "GGACCACAGAAGUUCUCAUTT against Pira2", "z-score": "-2.88 (active)"}
{"sequence": "GGAAAAGGUUAAGAAAGCATT against Krr1", "z-score": "-2.53 (active)"}
{"sequence": "GGUGCUAUGGAAAAUCAAGTT against Dcaf1", "z-score": "-1.04 (inactive)"}
{"sequence": "GGAAAUCUCAGGUGAGGUCTT against Clcc1", "z-score": "-0.127 (inactive)"}
{"sequence": "CCUAAUUUGAUCCUUCGAATT against Zfp672", "z-score": "-0.947 (inactive)"}
{"sequence": "CGACUAAGGAUGAAAAGCATT against Apbb1ip", "z-score": "-3.04 (active)"}
{"sequence": "CCGUCCAUUGCACUGGAUATT against Arntl2", "z-score": "0.024 (inactive)"}
{"sequence": "GGCGAUAUUCUUAAUUAUCTT against Mfsd6", "z-score": "0.735 (inactive)"}
{"sequence": "CCCAGAUGGAUUUUUGCAUTT against Gm10413", "z-score": "0.102 (inactive)"}
{"sequence": "GGAGAUUUCUUCCAUGGUCTT against Hspa2", "z-score": "0.445 (inactive)"}
{"sequence": "GGAAAUUGGGACUCACAUCTT against Trappc13", "z-score": "-0.0912 (inactive)"}
{"sequence": "GCCAAAUACUUUUUUACCCTT against Slc38a2", "z-score": "0.682 (inactive)"}
{"sequence": "GGCUAAAGGCCUUCUUUUUTT against Reep3", "z-score": "0.622 (inactive)"}
{"sequence": "GGAUUCACGUAAGAUUGACTT against Prl6a1", "z-score": "0.0592 (inactive)"}
{"sequence": "GCUGCACGAUGCAUGGUUUTT against Asic3", "z-score": "1.43 (inactive)"}
{"sequence": "GGCUAUCUCGUAUUCUGAUTT against Olfr985", "z-score": "-1.62 (inactive)"}
{"sequence": "GGACUAUUCACACUAAGUCTT against Them5", "z-score": "-0.214 (inactive)"}
{"sequence": "GGCCUAUAAUUUCUUUACGTT against Cc2d2a", "z-score": "-0.823 (inactive)"}
{"sequence": "GGAAGUGAGAUGUCACUGATT against Ssc5d", "z-score": "0.841 (inactive)"}
{"sequence": "CGAAUCAUGUGUUUGCACATT against Camkk2", "z-score": "1.21 (inactive)"}
{"sequence": "GAAAAGAGGAUUCCUUGCATT against Olfr1128", "z-score": "0.726 (inactive)"}
{"sequence": "GGAAGUUUUGUUCCUGCAUTT against Nars2", "z-score": "-0.0244 (inactive)"}
{"sequence": "GGUACAUUUUAUACUGGAGTT against Zfp277", "z-score": "0.163 (inactive)"}
{"sequence": "GGUUGACUGAAUGAUGGAATT against Tcl1b3", "z-score": "-0.724 (inactive)"}
{"sequence": "GCAAGAUCCGUACAUAGCATT against Wdr48", "z-score": "-1.43 (inactive)"}
{"sequence": "GGUGUACCAAGUGUUUUCATT against Faf2", "z-score": "3.08 (active)"}
{"sequence": "GGAGAUCCGUCGAAUCAACTT against Anxa4", "z-score": "3.19 (active)"}
{"sequence": "GCAGAUCCGAGACAAGUAUTT against Cplx2", "z-score": "-1.91 (inactive)"}
{"sequence": "GGUCUCAGCAAUCUGUUCCTT against 1700029I15Rik", "z-score": "-2.15 (active)"}
{"sequence": "CCAGACCUGUGGUAAUCUATT against D3Ertd751e", "z-score": "-0.875 (inactive)"}
